# Experimental data: PubChem BioAssay (EPA / NIEHS)
# Values joined by “and” are separate entries in the source; they are usually repeats but may differ in a detail not shown here. Equal values may be shown once. Results filed as inconclusive are left out. The source holds several records for some structures; these can differ, active in one and inactive in another. Active and inactive are the calls of the source. The calls were made as follows: active = hit-call score of the fitted dose curve at least 0.9, where 1 is the maximum; inconclusive = response in the unintended direction; inactive = score below 0.9.
# Legend:
# [1] = biological target: Androgen Receptor/SRC-1 Co-activator, AR (gene 367) (UniProt P10275); assay: OT_AR_ARSRC1_0960: Odyssey Thera (OT) 16-hour HEK293T Protein-Complementation Assay for Androgen Receptor/SRC-1 Co-activator (AID 2283353);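 also: actives raise the signal above DMSO so potency reflects increased AR and SRC-1 complex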
# Androgen Receptor/SRC-1 Co-activator, AR (gene 367), sequence (P10275 whole entry, looked up, the tested form may be a part): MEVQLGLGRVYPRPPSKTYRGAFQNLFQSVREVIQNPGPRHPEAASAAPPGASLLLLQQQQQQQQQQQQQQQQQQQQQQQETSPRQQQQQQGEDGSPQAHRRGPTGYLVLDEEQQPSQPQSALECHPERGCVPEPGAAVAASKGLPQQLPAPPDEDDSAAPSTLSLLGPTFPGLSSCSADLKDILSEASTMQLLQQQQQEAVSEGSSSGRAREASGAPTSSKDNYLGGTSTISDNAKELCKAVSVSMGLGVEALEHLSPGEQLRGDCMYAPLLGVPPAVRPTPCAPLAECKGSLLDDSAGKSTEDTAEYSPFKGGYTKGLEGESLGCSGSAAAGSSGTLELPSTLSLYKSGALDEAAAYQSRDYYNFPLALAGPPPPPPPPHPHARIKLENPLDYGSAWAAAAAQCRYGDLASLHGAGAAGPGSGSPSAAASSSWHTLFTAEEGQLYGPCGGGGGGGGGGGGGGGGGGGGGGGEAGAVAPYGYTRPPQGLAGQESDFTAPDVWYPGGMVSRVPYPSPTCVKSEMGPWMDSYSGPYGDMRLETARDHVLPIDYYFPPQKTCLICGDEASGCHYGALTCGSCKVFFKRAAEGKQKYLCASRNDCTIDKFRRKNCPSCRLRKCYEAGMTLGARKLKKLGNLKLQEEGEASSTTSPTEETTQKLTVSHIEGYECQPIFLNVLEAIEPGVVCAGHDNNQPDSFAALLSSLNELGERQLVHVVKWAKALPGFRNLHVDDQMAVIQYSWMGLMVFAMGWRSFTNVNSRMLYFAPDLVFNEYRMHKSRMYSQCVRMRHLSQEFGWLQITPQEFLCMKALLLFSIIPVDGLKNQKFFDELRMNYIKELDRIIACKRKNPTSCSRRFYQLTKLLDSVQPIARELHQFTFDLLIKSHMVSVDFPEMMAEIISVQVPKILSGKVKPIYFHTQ
# Method in brief: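 Endpoint is gain-of-signal N/C fluorescence ratio in the 488 nm channel versus DMSO, from at least 400 cells per image, measured 16 h post-dosing. Cells: HEK293T stably carrying split-Venus AR/SRC-1 complementation constructs.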
# [2] = biological target: Androgen Receptor/SRC-1 Co-activator, AR (gene 367) (UniProt P10275); assay: OT_AR_ARSRC1_0480: Odyssey Thera (OT) 8-hour HEK293T Protein-Complementation Assay for Androgen Receptor/SRC-1 Co-activator (AID 2283354);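 also: hits raise the complementation signal above DMSO so AC50 marks enhancers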
# Method in brief: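 After 8 h dosing, stably expressing HEK293T cells with split-Venus AR/SRC-1 fusions were imaged (488, 635nm). The 488nm N/C ratio per image gave the endpoint, analysed in the positive direction against DMSO.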
# [3] = biological target: Retinoic acid receptor alpha (Homo sapiens) (UniProt P10276); assay: NVS_NR_hRARa_Agonist: NovaScreen (NVS) Nuclear Receptor Binding Assay for human Retinoic Acid Alpha Receptor Agonism (RAR) (AID 2283361)
# Method in brief: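 Compounds screened at 25 uM, duplicate, then in concentration series if active. Detection: TR-FRET gain of signal versus DMSO after 2 h with cell-free extracted RARα.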
# [4] = biological target: Nuclear receptor subfamily 1 group I member 2 (Homo sapiens) (UniProt O75469); assay: NVS_NR_hPXR: NovaScreen (NVS) Nuclear Receptor Binding Assay for human Pregnane X Receptor (PXR) (AID 2283365);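 also: a drop in FRET signal versus DMSO baseline means the compound binds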
# Method in brief: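 Cell-free TR-FRET binding assay with extracted human PXR protein, read 2 h after dosing. Primary screen run in duplicate at 25 uM, actives followed in concentration series; loss of signal fitted against DMSO baseline.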
# [5] = biological target: rat Androgen Receptor (AR), Ar (gene 24208) (UniProt P15207); assay: NVS_NR_rAR: NovaScreen (NVS) Nuclear Receptor Binding Assay for rat Androgen Receptor (AR) (AID 2283366)
# rat Androgen Receptor (AR), Ar (gene 24208), sequence (P15207 whole entry, looked up): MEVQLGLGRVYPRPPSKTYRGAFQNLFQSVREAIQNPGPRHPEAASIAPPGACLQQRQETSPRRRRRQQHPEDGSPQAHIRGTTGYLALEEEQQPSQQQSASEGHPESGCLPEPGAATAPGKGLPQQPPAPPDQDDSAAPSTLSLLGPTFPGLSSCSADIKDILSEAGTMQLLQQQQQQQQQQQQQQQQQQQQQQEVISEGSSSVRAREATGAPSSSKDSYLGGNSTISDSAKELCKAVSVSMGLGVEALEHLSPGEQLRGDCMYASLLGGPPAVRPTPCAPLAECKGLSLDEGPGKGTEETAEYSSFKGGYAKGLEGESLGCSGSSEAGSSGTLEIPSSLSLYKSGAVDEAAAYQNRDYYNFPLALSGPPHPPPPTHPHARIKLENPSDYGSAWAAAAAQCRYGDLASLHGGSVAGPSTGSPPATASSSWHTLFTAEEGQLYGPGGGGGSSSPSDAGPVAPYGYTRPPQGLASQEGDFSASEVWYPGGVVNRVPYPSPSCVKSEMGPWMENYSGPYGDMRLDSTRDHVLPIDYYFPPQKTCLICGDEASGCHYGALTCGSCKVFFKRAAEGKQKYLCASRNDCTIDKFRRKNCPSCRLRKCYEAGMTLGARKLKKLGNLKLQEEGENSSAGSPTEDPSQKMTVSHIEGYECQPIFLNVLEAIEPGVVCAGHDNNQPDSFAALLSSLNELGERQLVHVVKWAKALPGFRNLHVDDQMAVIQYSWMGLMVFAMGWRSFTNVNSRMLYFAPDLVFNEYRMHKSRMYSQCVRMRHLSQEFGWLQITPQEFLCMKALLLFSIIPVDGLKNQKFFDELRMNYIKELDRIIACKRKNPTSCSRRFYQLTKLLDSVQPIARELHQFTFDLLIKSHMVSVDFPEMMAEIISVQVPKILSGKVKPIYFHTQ
# Method in brief: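 Actives from a duplicate single-concentration (25 uM) primary run went on to concentration series. Displacement of radioligand was counted by filtration and scintillation, 18 h post-dose, using prostate extracts from testosterone-pretreated rats, with DMSO as baseline.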
# [6] = biological target: Peroxisome proliferator-activated receptor gamma (Homo sapiens) (UniProt P37231); assay: NVS_NR_hPPARg: NovaScreen (NVS) Nuclear Receptor Binding Assay for human Peroxisome Proliferator-activated Receptor gamma (PPARg) (AID 2283370)
# Peroxisome proliferator-activated receptor gamma (Homo sapiens), sequence (P37231 whole entry, looked up): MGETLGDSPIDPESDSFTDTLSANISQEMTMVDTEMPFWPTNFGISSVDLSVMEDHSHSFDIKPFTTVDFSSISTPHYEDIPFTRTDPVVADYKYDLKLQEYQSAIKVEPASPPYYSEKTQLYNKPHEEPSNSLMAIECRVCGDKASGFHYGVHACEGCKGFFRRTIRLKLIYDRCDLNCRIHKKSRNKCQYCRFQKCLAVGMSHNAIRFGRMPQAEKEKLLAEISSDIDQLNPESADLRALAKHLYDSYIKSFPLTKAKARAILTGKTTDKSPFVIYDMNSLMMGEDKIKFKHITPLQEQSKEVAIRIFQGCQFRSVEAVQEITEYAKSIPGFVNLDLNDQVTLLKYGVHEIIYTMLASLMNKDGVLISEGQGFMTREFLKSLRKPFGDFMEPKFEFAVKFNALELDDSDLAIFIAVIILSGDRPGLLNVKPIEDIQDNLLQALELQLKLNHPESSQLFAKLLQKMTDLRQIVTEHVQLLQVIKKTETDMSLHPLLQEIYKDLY
# Method in brief: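 Cell-free fluorescence polarization binding to human PPARg protein, read 2 h after dosing. Primary screen in duplicate at 25 uM, actives followed in concentration series; loss of signal relative to DMSO scored.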
# [7] = biological target: rat Mineralocorticoid Receptor (MR), Nr3c2 (gene 25672) (UniProt P22199); assay: NVS_NR_rMR: NovaScreen (NVS) Nuclear Receptor Binding Assay for rat Mineralocorticoid Receptor (MR) (AID 2283355)
# Method in brief: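 Single-concentration duplicate screen (25 uM) of radioligand binding in adrenalectomized rat brain supernatant; scintillation detection 24 h after dosing. Positive and negative controls ran on each plate, and confirmed actives went to concentration-response.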
# [8] = biological target: Glucocorticoid receptor (Homo sapiens) (UniProt P04150); assay: NVS_NR_hGR: NovaScreen (NVS) Nuclear Receptor Binding Assay for human Glucocorticoid Receptor (GR) (AID 2283363);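 as to AC50: activity is loss of specific radioligand binding signal relative to DMSO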
# Glucocorticoid receptor (Homo sapiens), sequence (P04150 whole entry, looked up): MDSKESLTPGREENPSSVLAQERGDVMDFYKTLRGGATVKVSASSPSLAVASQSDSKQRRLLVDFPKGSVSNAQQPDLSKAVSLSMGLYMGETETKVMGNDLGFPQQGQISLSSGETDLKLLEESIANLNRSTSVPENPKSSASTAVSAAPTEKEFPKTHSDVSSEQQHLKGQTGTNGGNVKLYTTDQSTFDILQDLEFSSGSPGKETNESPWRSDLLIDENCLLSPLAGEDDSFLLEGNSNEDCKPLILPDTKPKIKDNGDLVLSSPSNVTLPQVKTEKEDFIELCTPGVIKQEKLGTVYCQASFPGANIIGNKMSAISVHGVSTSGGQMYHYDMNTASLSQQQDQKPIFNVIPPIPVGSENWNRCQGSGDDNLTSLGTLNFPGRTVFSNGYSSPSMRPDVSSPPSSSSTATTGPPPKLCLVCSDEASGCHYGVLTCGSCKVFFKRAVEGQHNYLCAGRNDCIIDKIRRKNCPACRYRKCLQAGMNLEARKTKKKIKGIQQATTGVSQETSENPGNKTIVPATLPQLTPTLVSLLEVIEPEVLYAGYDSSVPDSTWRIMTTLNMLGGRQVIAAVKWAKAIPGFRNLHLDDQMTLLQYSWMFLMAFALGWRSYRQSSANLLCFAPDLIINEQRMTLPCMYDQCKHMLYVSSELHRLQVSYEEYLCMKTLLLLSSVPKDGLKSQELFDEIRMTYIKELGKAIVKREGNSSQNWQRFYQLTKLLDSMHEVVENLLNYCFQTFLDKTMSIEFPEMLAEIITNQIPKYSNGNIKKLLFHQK
# Method in brief: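 Single-readout cell-free binding: radioligand plus extracted receptor, 16-hour dosing, filter radiodetection; 25 uM duplicate primary, concentration series secondary.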
# [9] = tested on: guinea pig Dopamine Transporter (DAT), gene 100714898; assay: NVS_TR_gDAT: NovaScreen (NVS) Transporter Assay for guinea pig Dopamine Transporter (DAT) (AID 2283369);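 also: active compounds lower bound radioligand signal relative to DMSO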
# Method in brief: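 Guinea pig striatal membranes, cell-free radioligand binding with filter-based scintillation counting, read 2 h after dosing. Loss of signal versus DMSO baseline; single-concentration primary (25 uM) then concentration-response up to 50 uM.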
# [10] = biological target: human Dopamine Transporter (DAT), SLC6A3 (gene 6531) (UniProt Q01959); assay: NVS_TR_hDAT: NovaScreen (NVS) Transporter Assay for human Dopamine Transporter (DAT) (AID 2283374);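 also: activity means loss of bound radioligand signal relative to DMSO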
# Method in brief: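 Extracted human SLC6A3 protein incubated 1 h with radioligand and test chemical; bound fraction separated on filters and counted. Single 25 uM duplicate screen preceded concentration-response follow-up; positive and negative controls on every plate.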
# [11] = biological target: Estrogen receptor beta (Homo sapiens) (UniProt Q92731); assay: OT_ER_ERbERb_0480: Odyssey Thera (OT) 8-hour HEK293T Protein-Complementation Assay for Estrogen Receptor-beta/-beta Homodimer (AID 2283357);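 also: active means signal gain over DMSO baseline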
# Estrogen receptor beta (Homo sapiens), sequence (Q92731 whole entry, looked up, the tested form may be a part): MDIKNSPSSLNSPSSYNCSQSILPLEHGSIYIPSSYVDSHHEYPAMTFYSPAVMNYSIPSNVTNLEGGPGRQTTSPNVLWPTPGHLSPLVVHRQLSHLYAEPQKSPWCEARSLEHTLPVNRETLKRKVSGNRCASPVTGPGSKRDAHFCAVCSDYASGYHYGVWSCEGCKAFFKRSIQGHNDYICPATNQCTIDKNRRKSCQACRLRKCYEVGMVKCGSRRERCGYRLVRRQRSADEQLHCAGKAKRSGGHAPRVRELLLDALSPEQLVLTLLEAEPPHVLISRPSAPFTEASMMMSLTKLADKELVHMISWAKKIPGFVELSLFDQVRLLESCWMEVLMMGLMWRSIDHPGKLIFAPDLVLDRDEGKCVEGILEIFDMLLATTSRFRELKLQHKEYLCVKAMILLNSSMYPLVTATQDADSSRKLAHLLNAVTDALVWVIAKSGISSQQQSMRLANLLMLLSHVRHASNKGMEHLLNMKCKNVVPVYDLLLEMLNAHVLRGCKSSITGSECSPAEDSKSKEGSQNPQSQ
# Method in brief: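 Fluorescence gain from complemented reporter fragments on ER-beta LBD homodimer in HEK293T was quantified against DMSO controls after 8 h treatment, fixation in 4% formaldehyde and Draq5 staining.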
# [12] = biological target: Retinoic acid receptor alpha (Homo sapiens) (UniProt P10276); assay: NVS_NR_hRAR_Antagonist: NovaScreen (NVS) Nuclear Receptor Binding Assay for human Retinoic Acid Alpha Receptor Antagonism (RAR) (AID 2283358)
# Method in brief: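 Chemicals were first tested in duplicate at 25 uM, then actives in concentration series, in a cell-free TR-FRET antagonist binding format. Measurements were taken 2 hours after dosing and loss of signal was evaluated against DMSO controls.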
# PGR (gene 5241) = PGR (gene 5241) (UniProt P06401); assay: NVS_NR_hPR: NovaScreen (NVS) Nuclear Receptor Binding Assay for human Progestron Receptor (PR) (AID 2283360);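 also: active means loss of bound radioligand signal versus DMSO baseline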
# Method in brief: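 T47D-derived receptor preparation, cell-free, with tritiated or iodinated radioligand displacement measured by scintillation 18 h post-dosing. Single 25 uM duplicate screen, then concentration series; signal loss relative to DMSO.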
# [13] = biological target: Estrogen receptor (Homo sapiens) + Estrogen receptor beta (Homo sapiens) (UniProt P03372+Q92731); assay: OT_ER_ERaERb_1440: Odyssey Thera (OT) 24-hour HEK293T Protein-Complementation Assay for Estrogen Receptor-alpha/-beta Homodimer (AID 2283356);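 also: heteromer of ER alpha and ER beta binding domains; hits raise reporter fluorescence and both agonists and antagonists give an increase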
# Estrogen receptor (Homo sapiens) + Estrogen receptor beta (Homo sapiens), sequence (P03372 whole entry, looked up, the tested form may be a part): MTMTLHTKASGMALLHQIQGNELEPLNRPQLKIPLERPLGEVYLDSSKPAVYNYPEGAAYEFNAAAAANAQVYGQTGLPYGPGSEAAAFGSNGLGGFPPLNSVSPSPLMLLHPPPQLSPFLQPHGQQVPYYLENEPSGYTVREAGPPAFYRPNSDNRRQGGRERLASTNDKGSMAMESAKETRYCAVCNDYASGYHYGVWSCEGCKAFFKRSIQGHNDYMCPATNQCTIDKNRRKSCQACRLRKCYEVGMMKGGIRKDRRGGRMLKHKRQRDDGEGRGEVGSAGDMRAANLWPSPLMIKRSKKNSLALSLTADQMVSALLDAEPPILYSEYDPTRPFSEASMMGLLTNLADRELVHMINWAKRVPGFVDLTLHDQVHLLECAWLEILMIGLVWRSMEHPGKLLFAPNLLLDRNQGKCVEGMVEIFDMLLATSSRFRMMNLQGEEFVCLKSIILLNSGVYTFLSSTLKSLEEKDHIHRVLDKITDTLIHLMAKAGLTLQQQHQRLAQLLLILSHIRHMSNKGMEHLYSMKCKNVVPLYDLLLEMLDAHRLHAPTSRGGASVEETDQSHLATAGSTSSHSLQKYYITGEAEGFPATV
# Estrogen receptor (Homo sapiens) + Estrogen receptor beta (Homo sapiens), sequence (Q92731 whole entry, looked up, the tested form may be a part): as the sequence (Q92731 whole entry, looked up, the tested form may be a part) above
# Method in brief: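 HEK293T stably expressing a PCA of ER alpha LBD (aa 310-547) and ER beta LBD (aa 263-489). After 24 h compound exposure, mean fluorescence intensity in nucleus (agonists) or nucleus and cytoplasm (antagonists) measured by laser scanning cytometry versus vehicle.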
# [14] = biological target: guinea pig Sigma Receptor, Non-selective Binding, SIGMAR1 (gene 100135589) (UniProt Q60492); assay: NVS_OR_gSIGMA_NonSelective: NovaScreen (NVS) Nuclear Receptor Binding Assay for guinea pig Sigma Receptor, Non-selective Binding (AID 2283367)
# guinea pig Sigma Receptor, Non-selective Binding, SIGMAR1 (gene 100135589), sequence (Q60492 whole entry, looked up): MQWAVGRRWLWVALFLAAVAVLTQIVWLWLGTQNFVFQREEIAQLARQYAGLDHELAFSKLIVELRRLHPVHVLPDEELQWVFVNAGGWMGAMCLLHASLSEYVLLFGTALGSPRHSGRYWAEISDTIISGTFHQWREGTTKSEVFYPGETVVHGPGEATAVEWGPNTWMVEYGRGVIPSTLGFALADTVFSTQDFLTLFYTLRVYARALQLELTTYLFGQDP
# Method in brief: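 Test chemicals were screened in duplicate at 25 uM, then in concentration series if active, against radioligand binding to guinea pig brain membranes; filtration and scintillation counting at 1 h measured remaining bound ligand.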
# [15] = biological target: human Adenosine Transporter (Adot), SLC29A1 (gene 2030) (UniProt Q99808); assay: NVS_TR_hAdoT: NovaScreen (NVS) Transporter Assay for human Adenosine Transporter (Adot) (AID 2283368)
# Method in brief: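 Binding displacement on U937 extracted protein, read 1 h post-dose by filtration and scintillation counting. Primary duplicate test at 25 uM, then singleton concentration series with 50 uM top; DMSO baseline.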
# [16] = biological target: rat Serotonin Transporter (SERT), Slc6a4 (gene 25553) (UniProt P31652); assay: NVS_TR_rSERT: NovaScreen (NVS) Transporter Assay for rat Serotonin Transporter (SERT) (AID 2283375)
# Method in brief: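 Rat forebrain membranes; radioligand displacement at SERT read by filter-based scintillation counting, 1 h after dosing. Screened in duplicate at 25 uM, actives then run in concentration series; loss of signal versus DMSO baseline.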
compound,measurement,setting,value
O=c1c(-c2ccc(O)cc2)coc2cc(O)cc(O)c12,outcome,[1],inactive
same,outcome,[2],inactive
same,outcome,[3],inactive
same,outcome,[4],inactive
same,outcome,[5],inactive
same,AC50,[6],39.4 µM (active)
C[C@]12CC[C@@H]3c4ccc(O)cc4CC[C@H]3[C@@H]1CC[C@H]2O,AC50,[7],0.135 µM (active)
same,AC50,[8],374 nM (active) and 448 nM (active) and 261 nM (active)
same,outcome,[8],inactive
same,outcome,[4],inactive
same,AC50,[9],0.231 µM (active)
same,outcome,[6],inactive
same,AC50,[10],0.252 µM (active)
O=C(O)Cc1cc(I)c(Oc2ccc(O)c(I)c2)c(I)c1,outcome,[7],inactive
same,outcome,[11],inactive
same,outcome,[12],inactive
same,AC50,PGR (gene 5241),6.44 µM (active)
same,AC50,[8],561 nM (active) [middle of 4 runs]
same,outcome,[4],inactive
same,outcome,[6],inactive
O=c1ccc2ccccc2o1,outcome,[13],inactive
same,outcome,[11],inactive
CN(C)c1ccc(C(=C2C=CC(=[N+](C)C)C=C2)c2ccc(N(C)C)cc2)cc1,AC50,[1],0.273 µM (active)
same,AC50,[2],3.28 µM (active)
same,outcome,[13],inactive
same,AC50,[8],1.87 µM (active)
same,AC50,[4],6.47 µM (active)
same,AC50,[5],6.51 µM (active)
same,AC50,[14],14.8 µM (active)
same,AC50,[15],7.35 µM (active)
same,AC50,[9],7.68 µM (active)
same,AC50,[6],1.4 µM (active)
same,AC50,[10],4.25 µM (active)
same,AC50,[16],7.04 µM (active)
Cc1cc(F)ccc1-c1cc(N2CC[C@@H](O)[C@H]2CO)ncc1N(C)C(=O)C(C)(C)c1cc(C(F)(F)F)cc(C(F)(F)F)c1,AC50,[1],15.2 µM (active)
same,AC50,[2],23.6 µM (active)
same,outcome,[13],inactive
same,outcome,[11],inactive
same,AC50,PGR (gene 5241),0.401 µM (active)
same,AC50,[8],4.3 µM (active)
same,outcome,[5],inactive
same,AC50,[9],8.3 µM (active)
same,outcome,[6],inactive
CC(C)(O)c1ccc(CNC(=O)c2cccnc2Oc2ccc3nonc3c2)cc1,outcome,[13],inactive
same,outcome,[11],inactive
same,outcome,PGR (gene 5241),inactive
same,outcome,[8],inactive
same,outcome,[6],inactive
